According to PubChem BioAssay (NCATS):
Results filed as inconclusive are left out. Values without a mark were called inactive. Calls come from the whole dose curve.

assay: Cell Viability - BJ (AID 421); conditions: BJ fibroblast viability, qHTS;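 note: cells exposed to compound for 40 hours at 37 °C before readout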
Text: NIH Chemical Genomics Center [NCGC]
NIH Molecular Libraries Screening Centers Network [MLSCN]
National Institutes of Environmental Health Sciences [NIEHS]
National Toxicology Program [NTP]
We have developed a 1536-well cell-based assay for quantitative high throughput screening (qHTS) against a number of cell lines to determine in vitro cytotoxicity of small molecules. This particular assay uses the BJ cell line from ATCC which is derived from normal human foreskin fibroblasts.
NCGC Assay Protocol Summary:
The CellTiter-Glo luminescent cell viability assay (Promega) is a homogeneous method to measure the number of viable cells in culture. The end point readout of this assay is based on quantitation of intracellular ATP, an indicator of metabolic activity, using the luciferase reaction. Luciferase catalyzes the oxidation of beetle Luciferin to oxyluciferin and light in the presence of ATP. The luminescent signal is proportional to amount of ATP present.
Using the CellTiter-Glo luminescent cell viability assay, the amount of cellular ATP was measured in the BJ cell line with complete culture medium following compound treatment for 40 hours. The assay was performed in opaque white Kalypsys 1536-well plates. In the screen, tamoxifen and doxorubicin were used as positive controls. Library compounds were measured for their ability to cause acute toxicity in the cell line, as reflected by a decrease in intracellular ATP levels, in a concentration-dependent manner. Data were normalized to the controls for basal activity (DMSO only) and 100% inhibition (100 uM tamoxifen). AC50 values were determined from concentration-response data modeled with the standard Hill equation.
qHTS protocol fo CellTiter Glo BJ cellular assay
[Step] [Parameter] [Value] [Description]
1. Reagent; 5 uL; 1500 BJ cells/well
2. Time; 5 hr; 37 °C incubation
4. Controls; 23 nL; Tamoxifen 0.34 uM to 100 uM & Doxorubicin 0.02 nM to 100 uM
5. Time; 40 hr; 37 °C incubation
6. Reagent; 5 uL; CellTiter Glo reagent
7. Time; 20 min; Room Temperature
8. Detection; Luminescence; Viewlux plate reader
Keywords: cell viability, cytotoxicity, BJ cell line, luminescence, NTPHTS, NTPHTS_NCGC, NIEHS, EPA, DSSTox, MLSMR, MLSCN, NIH Roadmap, qHTS, NCGC
Potency is the fitted concentration of half-maximal effect.

Question: Which Potency does the source give for `CC1CC(=O)O1` (stereo not given) here?
Answer: The Potency was over 92 µM.

Question: With `Nc1ccc(Cc2ccc(N)cc2)cc1` as the molecule, how does the Potency read?
Answer: Its Potency is over 92 µM.

Question: Which Potency does the source give for `COc1ccccc1N` here?
Answer: The Potency was over 92 µM.

Question: Which Potency does the source give for `C=COC(C)=O` here?
Answer: Its Potency is over 92 µM.

Question: Which Potency does the source give for `BrCC(Br)(Br)Br` here?
Answer: Its Potency is over 92 µM.

Question: For `OCCOCCO`, which Potency is on record?
Answer: Its Potency is over 92 µM.

Question: Which Potency does the source give for `CC(C)(COCC1CO1)COCC1CO1` (stereo not given) here?
Answer: The Potency was over 92 µM.

Question: With `ClCCOCOCCCl` as the molecule, how does the Potency read?
Answer: Its Potency is over 92 µM.

Question: Which Potency does the source give for `CCBr` here?
Answer: The Potency was over 92 µM.

Question: For `Brc1cccc(-c2ccccc2)c1`, which Potency is on record?
Answer: Its Potency is over 92 µM.

Question: For `CC[N+](=O)[O-]`, which Potency is on record?
Answer: Its Potency is over 92 µM.

Question: With `ClCCBr` as the molecule, how does the Potency read?
Answer: Its Potency is over 92 µM.

Question: Which Potency does the source give for `Nc1cccc(Cl)c1` here?
Answer: Its Potency is over 92 µM.

Question: With `O=Cc1ccc(Cl)cc1Cl` as the molecule, how does the Potency read?
Answer: The Potency was over 92 µM.

Question: For `Cc1cnc[nH]1`, which Potency is on record?
Answer: The Potency was over 92 µM.

Question: Which Potency does the source give for `Nc1c(Br)cc([N+](=O)[O-])cc1[N+](=O)[O-]` here?
Answer: Its Potency is over 92 µM.

Question: With `C[N+](=O)[O-]` as the molecule, how does the Potency read?
Answer: The Potency was over 92 µM.

Question: For `c1ccc(OCC2CO2)cc1` (stereo not given), which Potency is on record?
Answer: The Potency was over 92 µM.

Question: For `O=C(O)C(Cl)Br` (stereo not given), which Potency is on record?
Answer: The Potency was over 92 µM.

Question: Which Potency does the source give for `C=CCOCC1CO1` (stereo not given) here?
Answer: The Potency was over 92 µM.

Question: With `c1ccoc1` as the molecule, how does the Potency read?
Answer: Its Potency is over 92 µM.

Question: With `Cl/C=C/CCl` as the molecule, how does the Potency read?
Answer: The Potency was over 92 µM.

Question: With `O=[N+]([O-])c1cccc2c([N+](=O)[O-])cccc12` as the molecule, how does the Potency read?
Answer: Its Potency is over 92 µM.

Question: For `N#CCCC#N`, which Potency is on record?
Answer: The Potency was over 92 µM.

Question: For `Oc1cc(Cl)cc(Cl)c1`, which Potency is on record?
Answer: The Potency was over 92 µM.

Question: Which Potency does the source give for `O=[N+]([O-])c1ccc(O)c([N+](=O)[O-])c1` here?
Answer: Its Potency is over 92 µM.

Question: With `N#CCBr` as the molecule, how does the Potency read?
Answer: Its Potency is over 92 µM.

Question: With `N#CC(O)c1ccccc1` (stereo not given) as the molecule, how does the Potency read?
Answer: Its Potency is over 92 µM.

Question: With `O=[N+]([O-])c1cc(Cl)c(Cl)cc1Cl` as the molecule, how does the Potency read?
Answer: Its Potency is over 92 µM.

Question: For `Clc1ccc(C(c2ccccc2Cl)C(Cl)(Cl)Cl)cc1` (stereo not given), which Potency is on record?
Answer: The Potency was over 92 µM.

Question: Which Potency does the source give for `O=P(OCCCl)(OCCCl)OCCCl` here?
Answer: The Potency was over 92 µM.

Question: Which Potency does the source give for `CCOP(=S)(OCC)Oc1nc(Cl)c(Cl)cc1Cl` here?
Answer: Its Potency is over 92 µM.

Question: With `Clc1cccc2ccccc12` as the molecule, how does the Potency read?
Answer: Its Potency is over 92 µM.

Question: With `Nc1ccccc1-c1ccccc1` as the molecule, how does the Potency read?
Answer: The Potency was over 92 µM.

Question: With `O=[N+]([O-])c1cccc(O)c1` as the molecule, how does the Potency read?
Answer: Its Potency is over 92 µM.

Question: Which Potency does the source give for `ClC(Cl)(Cl)C(Cl)(Cl)Cl` here?
Answer: Its Potency is over 92 µM.

Question: For `C=C(Cl)CSC(=S)N(CC)CC`, which Potency is on record?
Answer: The Potency was over 92 µM.

Question: For `COC(C)(C)C`, which Potency is on record?
Answer: The Potency was over 92 µM.

Question: With `CCOC(=O)CC(SP(=O)(OC)OC)C(=O)OCC` (stereo not given) as the molecule, how does the Potency read?
Answer: Its Potency is over 92 µM.

Question: For `CC(=O)[O-].CC(=O)[O-].CC(=O)[O-].[Cr+3]`, which Potency is on record?
Answer: The Potency was over 92 µM.
